In ChEMBL document CHEMBL1961873, “Compounds: GSK PKIS; Assays: Nanosyn kinase panel” (2012):

Columns and labels:
[1] = target: Glycogen synthase kinase-3 beta (Homo sapiens) (UniProt P49841); conditions: at 1 µM;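 also: reported values are mean percent inhibition of GSK3B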
[2] = target: Homeodomain-interacting protein kinase 1 (Homo sapiens) (UniProt Q86Z02); conditions: at 0.1 µM
[3] = target: Homeodomain-interacting protein kinase 1 (Homo sapiens) (UniProt Q86Z02); conditions: at 1 µM
[4] = target: T1, Homeodomain-interacting protein kinase 4 (Homo sapiens) (UniProt Q8NE63); conditions: at 0.1 µM
T1 sequence (whole entry): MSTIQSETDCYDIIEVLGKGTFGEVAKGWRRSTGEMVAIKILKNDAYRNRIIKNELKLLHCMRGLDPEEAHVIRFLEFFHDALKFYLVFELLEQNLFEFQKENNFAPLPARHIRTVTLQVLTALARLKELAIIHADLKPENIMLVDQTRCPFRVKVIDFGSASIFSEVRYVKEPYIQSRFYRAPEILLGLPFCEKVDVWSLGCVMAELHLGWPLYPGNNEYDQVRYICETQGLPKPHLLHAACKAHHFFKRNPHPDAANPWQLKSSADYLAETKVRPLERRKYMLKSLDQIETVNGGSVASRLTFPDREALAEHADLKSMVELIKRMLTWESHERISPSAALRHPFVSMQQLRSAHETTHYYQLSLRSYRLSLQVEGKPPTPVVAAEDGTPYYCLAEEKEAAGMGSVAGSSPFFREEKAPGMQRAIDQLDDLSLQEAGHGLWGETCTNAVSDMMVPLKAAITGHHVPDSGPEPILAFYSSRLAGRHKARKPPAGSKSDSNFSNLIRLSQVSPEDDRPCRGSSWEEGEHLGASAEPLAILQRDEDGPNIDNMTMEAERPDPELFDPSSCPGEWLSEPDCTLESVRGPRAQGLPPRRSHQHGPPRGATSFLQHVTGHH

[5] = target: T1, Homeodomain-interacting protein kinase 4 (Homo sapiens); conditions: at 1 µM
[6] = target: Mitogen-activated protein kinase 9 (Homo sapiens) (UniProt P45984); conditions: at 0.1 µM
Mitogen-activated protein kinase 9 (Homo sapiens), sequence (P45984 whole entry, looked up): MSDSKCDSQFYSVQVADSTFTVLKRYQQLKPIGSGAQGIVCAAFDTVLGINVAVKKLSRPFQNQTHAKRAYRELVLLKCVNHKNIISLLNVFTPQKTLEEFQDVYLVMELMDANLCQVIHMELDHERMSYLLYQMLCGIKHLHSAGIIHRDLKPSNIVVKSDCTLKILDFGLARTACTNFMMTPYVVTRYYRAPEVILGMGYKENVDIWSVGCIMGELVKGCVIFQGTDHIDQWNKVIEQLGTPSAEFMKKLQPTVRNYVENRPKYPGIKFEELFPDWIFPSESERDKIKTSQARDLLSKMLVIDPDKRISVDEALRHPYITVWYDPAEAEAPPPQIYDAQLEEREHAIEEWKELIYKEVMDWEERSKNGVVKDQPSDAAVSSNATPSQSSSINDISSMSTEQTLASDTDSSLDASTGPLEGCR

[7] = target: Mitogen-activated protein kinase 9 (Homo sapiens) (UniProt P45984); conditions: at 1 µM
[8] = target: Mitogen-activated protein kinase 1 (Homo sapiens) (UniProt P28482); conditions: at 0.1 µM
Mitogen-activated protein kinase 1 (Homo sapiens), sequence (P28482 whole entry): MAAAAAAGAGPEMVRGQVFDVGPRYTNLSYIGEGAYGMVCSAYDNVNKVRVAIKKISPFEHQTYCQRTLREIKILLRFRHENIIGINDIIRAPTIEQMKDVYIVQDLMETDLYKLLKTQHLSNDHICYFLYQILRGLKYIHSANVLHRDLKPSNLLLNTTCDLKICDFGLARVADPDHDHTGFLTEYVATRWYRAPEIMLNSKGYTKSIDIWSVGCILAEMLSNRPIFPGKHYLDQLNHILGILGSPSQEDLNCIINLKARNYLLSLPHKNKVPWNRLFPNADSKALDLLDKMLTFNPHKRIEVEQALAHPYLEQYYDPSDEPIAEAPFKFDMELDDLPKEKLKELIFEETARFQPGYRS

[9] = target: Mitogen-activated protein kinase 1 (Homo sapiens) (UniProt P28482); conditions: at 1 µM
[10] = target: Mitogen-activated protein kinase 3 (Homo sapiens) (UniProt P27361); conditions: at 0.1 µM
Mitogen-activated protein kinase 3 (Homo sapiens), sequence (P27361 whole entry): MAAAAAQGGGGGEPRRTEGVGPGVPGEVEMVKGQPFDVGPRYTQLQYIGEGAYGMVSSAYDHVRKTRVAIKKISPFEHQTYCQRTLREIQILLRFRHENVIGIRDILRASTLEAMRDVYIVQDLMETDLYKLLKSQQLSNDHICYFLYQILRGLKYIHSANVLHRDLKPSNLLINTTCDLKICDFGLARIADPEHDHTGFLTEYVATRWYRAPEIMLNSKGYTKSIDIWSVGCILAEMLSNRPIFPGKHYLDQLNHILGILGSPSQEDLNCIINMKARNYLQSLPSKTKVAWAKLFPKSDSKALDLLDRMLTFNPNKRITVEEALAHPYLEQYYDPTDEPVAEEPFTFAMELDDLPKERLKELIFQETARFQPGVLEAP

[11] = target: Mitogen-activated protein kinase 3 (Homo sapiens) (UniProt P27361); conditions: at 1 µM
[12] = target: SRSF protein kinase 3 (Homo sapiens) (UniProt Q9UPE1); conditions: at 0.1 µM
SRSF protein kinase 3 (Homo sapiens), sequence (Q9UPE1 whole entry): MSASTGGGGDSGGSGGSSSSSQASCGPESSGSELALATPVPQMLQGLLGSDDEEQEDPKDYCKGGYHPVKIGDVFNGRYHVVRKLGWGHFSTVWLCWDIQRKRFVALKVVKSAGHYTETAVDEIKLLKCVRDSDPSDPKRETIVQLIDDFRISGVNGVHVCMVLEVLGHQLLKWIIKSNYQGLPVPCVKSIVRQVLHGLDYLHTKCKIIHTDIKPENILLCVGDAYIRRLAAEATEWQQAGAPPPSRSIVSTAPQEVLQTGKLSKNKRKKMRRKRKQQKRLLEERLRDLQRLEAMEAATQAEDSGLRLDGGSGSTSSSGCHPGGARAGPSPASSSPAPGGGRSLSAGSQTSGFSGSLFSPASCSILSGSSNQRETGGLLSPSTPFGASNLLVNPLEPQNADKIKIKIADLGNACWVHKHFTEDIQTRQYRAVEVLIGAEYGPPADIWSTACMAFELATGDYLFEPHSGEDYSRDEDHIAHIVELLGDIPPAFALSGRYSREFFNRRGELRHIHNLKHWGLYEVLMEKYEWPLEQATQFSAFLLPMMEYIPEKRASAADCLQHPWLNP

[13] = target: SRSF protein kinase 3 (Homo sapiens) (UniProt Q9UPE1); conditions: at 1 µM
[14] = target: Mitogen-activated protein kinase 14 (Homo sapiens) (UniProt Q16539); conditions: at 0.1 µM
Mitogen-activated protein kinase 14 (Homo sapiens), sequence (Q16539 whole entry): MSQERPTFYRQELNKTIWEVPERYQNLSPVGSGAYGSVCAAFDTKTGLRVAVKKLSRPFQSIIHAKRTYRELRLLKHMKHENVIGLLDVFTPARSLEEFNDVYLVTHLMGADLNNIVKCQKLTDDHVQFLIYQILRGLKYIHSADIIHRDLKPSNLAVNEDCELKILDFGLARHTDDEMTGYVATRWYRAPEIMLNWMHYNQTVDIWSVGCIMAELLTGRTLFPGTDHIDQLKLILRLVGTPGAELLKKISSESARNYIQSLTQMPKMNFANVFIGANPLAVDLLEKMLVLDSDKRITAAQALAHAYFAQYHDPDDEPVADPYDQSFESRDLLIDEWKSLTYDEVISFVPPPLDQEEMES

[15] = target: Mitogen-activated protein kinase 14 (Homo sapiens) (UniProt Q16539); conditions: at 1 µM
[16] = target: Mitogen-activated protein kinase 11 (Homo sapiens) (UniProt Q15759); conditions: at 0.1 µM
Mitogen-activated protein kinase 11 (Homo sapiens), sequence (Q15759 whole entry): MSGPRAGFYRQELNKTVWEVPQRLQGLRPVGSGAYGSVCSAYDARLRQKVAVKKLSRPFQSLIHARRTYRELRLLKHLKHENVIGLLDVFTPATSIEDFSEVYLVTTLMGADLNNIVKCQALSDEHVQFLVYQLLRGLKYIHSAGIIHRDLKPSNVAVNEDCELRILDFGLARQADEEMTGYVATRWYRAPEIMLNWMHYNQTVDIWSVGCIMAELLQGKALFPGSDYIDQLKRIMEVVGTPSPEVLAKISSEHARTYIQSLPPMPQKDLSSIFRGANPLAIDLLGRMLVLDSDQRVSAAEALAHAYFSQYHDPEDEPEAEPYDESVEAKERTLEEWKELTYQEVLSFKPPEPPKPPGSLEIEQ

[17] = target: Mitogen-activated protein kinase 11 (Homo sapiens) (UniProt Q15759); conditions: at 1 µM
[18] = target: T2, Mitogen-activated protein kinase 13 (Homo sapiens) (UniProt O15264); conditions: at 0.1 µM
T2 sequence (whole entry): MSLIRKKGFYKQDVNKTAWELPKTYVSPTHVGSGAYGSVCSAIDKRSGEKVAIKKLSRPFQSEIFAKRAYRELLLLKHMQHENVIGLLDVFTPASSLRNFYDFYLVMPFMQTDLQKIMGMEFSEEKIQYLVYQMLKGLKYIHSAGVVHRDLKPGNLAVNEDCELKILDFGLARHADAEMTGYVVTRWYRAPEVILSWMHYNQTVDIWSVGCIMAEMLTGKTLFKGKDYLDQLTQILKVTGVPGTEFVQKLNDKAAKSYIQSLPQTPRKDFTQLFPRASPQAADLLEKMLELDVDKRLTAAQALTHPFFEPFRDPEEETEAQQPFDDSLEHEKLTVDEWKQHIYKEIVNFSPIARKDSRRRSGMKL

[19] = target: T2, Mitogen-activated protein kinase 13 (Homo sapiens); conditions: at 1 µM
[20] = target: T3, Mitogen-activated protein kinase 12 (Homo sapiens) (UniProt P53778); conditions: at 0.1 µM
T3 sequence (whole entry): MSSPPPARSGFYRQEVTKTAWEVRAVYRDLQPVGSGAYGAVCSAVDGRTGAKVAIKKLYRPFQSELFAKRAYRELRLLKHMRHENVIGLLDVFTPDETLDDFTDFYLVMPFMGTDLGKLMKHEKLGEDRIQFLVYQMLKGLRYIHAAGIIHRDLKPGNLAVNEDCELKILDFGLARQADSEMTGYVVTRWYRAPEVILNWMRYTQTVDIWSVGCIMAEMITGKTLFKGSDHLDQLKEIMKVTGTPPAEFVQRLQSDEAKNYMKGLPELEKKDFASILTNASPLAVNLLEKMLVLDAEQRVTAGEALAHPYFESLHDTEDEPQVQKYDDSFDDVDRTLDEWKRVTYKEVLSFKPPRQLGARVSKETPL

Glycogen synthase kinase-3 beta (Homo sapiens), sequence (P49841 whole entry, looked up): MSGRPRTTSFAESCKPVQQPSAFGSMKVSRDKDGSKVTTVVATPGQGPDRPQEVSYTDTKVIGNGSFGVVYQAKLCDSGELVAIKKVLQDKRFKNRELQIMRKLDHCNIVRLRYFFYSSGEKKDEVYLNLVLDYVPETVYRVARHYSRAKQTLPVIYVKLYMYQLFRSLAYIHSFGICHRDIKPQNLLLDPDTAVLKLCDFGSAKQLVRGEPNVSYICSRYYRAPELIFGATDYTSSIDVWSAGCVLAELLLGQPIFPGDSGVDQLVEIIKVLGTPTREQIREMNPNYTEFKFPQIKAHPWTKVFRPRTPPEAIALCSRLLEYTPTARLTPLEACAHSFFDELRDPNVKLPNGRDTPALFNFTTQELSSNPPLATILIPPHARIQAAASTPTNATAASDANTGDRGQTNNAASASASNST
Homeodomain-interacting protein kinase 1 (Homo sapiens), sequence (Q86Z02 whole entry, looked up): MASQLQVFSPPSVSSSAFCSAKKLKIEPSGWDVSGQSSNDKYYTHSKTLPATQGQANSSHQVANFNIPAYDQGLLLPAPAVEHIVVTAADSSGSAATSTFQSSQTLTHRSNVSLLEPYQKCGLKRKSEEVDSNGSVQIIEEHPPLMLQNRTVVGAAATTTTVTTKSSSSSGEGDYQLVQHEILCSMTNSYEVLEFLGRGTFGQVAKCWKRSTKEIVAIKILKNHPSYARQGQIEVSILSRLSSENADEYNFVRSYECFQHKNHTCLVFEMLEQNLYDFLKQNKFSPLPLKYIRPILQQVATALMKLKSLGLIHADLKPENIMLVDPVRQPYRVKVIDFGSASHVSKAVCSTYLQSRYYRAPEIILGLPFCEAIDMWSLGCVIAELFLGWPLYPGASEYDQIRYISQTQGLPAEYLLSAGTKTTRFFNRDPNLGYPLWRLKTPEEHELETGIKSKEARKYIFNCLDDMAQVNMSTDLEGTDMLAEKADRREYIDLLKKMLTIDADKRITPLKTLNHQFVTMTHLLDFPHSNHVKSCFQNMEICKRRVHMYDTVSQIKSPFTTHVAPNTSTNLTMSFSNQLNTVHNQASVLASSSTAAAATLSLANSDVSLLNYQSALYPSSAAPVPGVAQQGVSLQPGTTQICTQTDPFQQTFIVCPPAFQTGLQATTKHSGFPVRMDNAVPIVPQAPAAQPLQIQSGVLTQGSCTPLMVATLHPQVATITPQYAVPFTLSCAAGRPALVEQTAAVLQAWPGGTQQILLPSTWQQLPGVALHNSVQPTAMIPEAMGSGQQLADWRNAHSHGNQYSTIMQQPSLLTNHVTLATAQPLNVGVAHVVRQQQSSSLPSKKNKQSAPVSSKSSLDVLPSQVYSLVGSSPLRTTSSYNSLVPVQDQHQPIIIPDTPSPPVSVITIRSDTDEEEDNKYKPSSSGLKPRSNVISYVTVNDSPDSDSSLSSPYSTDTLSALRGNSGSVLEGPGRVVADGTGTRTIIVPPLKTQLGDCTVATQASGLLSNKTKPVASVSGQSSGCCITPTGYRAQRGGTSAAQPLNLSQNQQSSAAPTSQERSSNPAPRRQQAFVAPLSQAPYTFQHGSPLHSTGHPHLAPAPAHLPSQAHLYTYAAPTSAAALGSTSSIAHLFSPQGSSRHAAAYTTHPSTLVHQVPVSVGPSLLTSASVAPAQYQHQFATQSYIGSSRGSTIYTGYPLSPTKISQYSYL

Structure (SMILES) | inhibition [1] | inhibition [2] | inhibition [3] | inhibition [4] | inhibition [5] | inhibition [6] | inhibition [7] | inhibition [8] | inhibition [9] | inhibition [10] | inhibition [11] | inhibition [12] | inhibition [13] | inhibition [14] | inhibition [15] | inhibition [16] | inhibition [17] | inhibition [18] | inhibition [19] | inhibition [20]
Cc1ccc(Nc2ccnc(Nc3cccc(C(N)=O)c3)n2)cc1O | 17.4% | -4.04% | 0.47% | 2.33% | 10.8% | 3.91% | 14.6% | 4.59% | 4.19% | 3.66% | 5.1% | 0.91% | 7.12% | 4.41% | 28% | 3.7% | 17.7% | -1.12% | 4.69% | -1.03%
CN1CCN(C(=O)c2ccc(NC(=O)Nc3ccc(N(C)c4ccnc(Nc5ccc(CS(C)(=O)=O)cc5)n4)cc3)cc2)CC1 | 4.51% | -3.22% | 5.55% | 0.53% | 9.14% | 0.8% | 12.4% | 1.77% | 11.2% | 2.64% | 4.83% | -0.32% | -1.14% | 3.65% | 4.32% | 3.2% | 3.23% | 1.15% | 1.91% | 1.54%
COc1cc(Nc2nccc(-c3cnn4ncccc34)n2)cc(OC)c1 | 89.9% | 86.8% | 93.7% | 30.6% | 76.3% | 10.4% | 48.1% | 2.31% | 19.7% | 2.46% | 9.37% | -0.86% | -1.27% | 2.59% | 10.3% | 2.14% | 10.7% | 1.49% | 12.1% | 1.04%
COc1cc2ncnc(Nc3ccc4c(cnn4Cc4ccccc4)c3)c2cc1OC | 7.35% | -5.38% | -0.46% | -0.51% | 0.79% | 0.52% | 1.98% | 2.88% | 4.22% | 1.19% | 3.12% | -1.9% | -0.51% | 4.33% | 3.94% | 1.39% | 1.39% | 3.21% | 2.74% | 2.87%
COC(=O)c1cncc(/C=C/c2c(C)cc(O)cc2C)c1 | 12.9% | 5.96% | 7.63% | 2.51% | 6.29% | -0.35% | 2.18% | 4.28% | 4.13% | 3.96% | 3.36% | 1.31% | 1.48% | 1.5% | 5.57% | 0.99% | 3.92% | 1.59% | 4.29% | -1.81%
N#Cc1cccc(Nc2nccc(-c3cnn4ncccc34)n2)c1 | 88.1% | 82.9% | 89.3% | 79.9% | 88.1% | 10.4% | 44.3% | 15.6% | 59.4% | 8.27% | 35.8% | 0.24% | 3.11% | 3.74% | 14.6% | 3.01% | 14% | 12.9% | 47.1% | 4.57%
FC(F)(F)c1ccc(-c2nn3ncccc3c2-c2ccnc(Nc3ccc4c(c3)OCCO4)n2)cc1 | 9.99% | 9.14% | 7.72% | 9.55% | 11.2% | 3% | 32.6% | 1.76% | -1.13% | 3.25% | 3.1% | 5.92% | 1.12% | 17.1% | 67.5% | 3.8% | 36.8% | 5.26% | 0.38% | 4.31%
C[C@@H](Oc1cc(-n2cnc3ccc(OCC4CCN(C)CC4)cc32)sc1C(N)=O)c1ccccc1C(F)(F)F | 2.74% | -3.51% | 9.66% | 4.86% | 32.3% | -0.81% | -1.11% | 0.24% | 0.02% | -1.53% | -0.11% | 0.22% | 0.15% | -2.1% | 1.86% | 1.51% | 3.33% | -2.92% | -3.87% | -1.88%
COc1cccc(-n2nc(C)c3c(N/N=C(\C)c4ccncc4)ncnc32)c1 | 9.41% | -1.66% | 2.66% | -1.56% | 2.79% | 1.92% | 2.01% | 2.86% | 1.42% | -1.05% | -1.26% | -0.29% | -1.75% | 1.46% | 0.91% | 1.51% | 0.17% | -0.04% | -0.68% | -0.13%
Cc1ccc2c(-c3ccnc(Nc4ccc5c(c4)OCCO5)n3)c(-c3ccc(C(F)(F)F)cc3)nn2n1 | 10.2% | -4.36% | 0.03% | -0.51% | -0.85% | -0.33% | 4.2% | 1.99% | 2.01% | 2.57% | 3.87% | -2.01% | -1.1% | 3.33% | 23.2% | 1.91% | 5.75% | 0.71% | -1.27% | 0.73%
COc1cccc(-n2ncc3c(N/N=C/c4ccc(C)cc4)ncnc32)c1 | 47% | 1.58% | 13.3% | 3.16% | 11.4% | 8.36% | 11.6% | 6.17% | 7.67% | 4.71% | 3.26% | 3.27% | 0.15% | 6.95% | 9.02% | 1.15% | 4.42% | 4.61% | 6.26% | 3.81%
Nc1ccc(C#Cc2cncnc2Nc2ccc(OCc3cccc(F)c3)c(Cl)c2)cc1 | 0.21% | -0.22% | 0.93% | 0.09% | 0.28% | 1.88% | 1.2% | 4.25% | 3.67% | 3.61% | 1.8% | -1.31% | -1.26% | 7.8% | 8.07% | 5.64% | 6.16% | 2.44% | 1.41% | 2.15%
COc1cc2ncnc(Nc3ccc(C)c(O)c3)c2cc1OC | 11.2% | 2.85% | 2.79% | 3.31% | 9.35% | 4.57% | 5.02% | 5.5% | 7.98% | 4.96% | 7.04% | -1.99% | 0.42% | 5.71% | 22.1% | 6.38% | 17.4% | -2.57% | 6.31% | 2.43%
CS(=O)(=O)CCNCc1nc(-c2ccc3ncnc(Nc4ccc(OCc5cccc(C(F)(F)F)c5)cc4)c3c2)cs1 | 4.85% | -1.73% | 0.09% | -0.35% | 0.46% | 2.97% | 6.45% | 1.69% | 1.79% | 2.89% | 1.69% | 0.88% | -1.85% | 4.2% | 3.19% | 2.78% | 1.51% | 1.27% | 2.16% | 0.83%
